Screening data: PubChem BioAssay, National Center for Advancing Translational Sciences (NCATS)
15-hLO inh: qHTS Assay for Inhibitors of 15-hLO (15-human lipoxygenase); Polyunsaturated fatty acid lipoxygenase ALOX15 (Homo sapiens), P16050; purified 15hLO-1, xylenol orange hydroperoxide absorbance; Potency, µM (highest dose often 57.1 µM), most hits filed as inhibitors; 74,000 tested, 1.4% active; further: nearly all actives have a fitted effect of over 55% in size
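Inhibition is scored from a chromogenic endpoint. After 15 min enzyme-compound contact, arachidonic acid (50 uM final) reacts 6 min with 40 nM 15hLO-1 at room temperature, then Fe-XO reagent is added for 30 min and absorbance ratio recorded.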
Casp7 inh: qHTS Assay for Allosteric/Competitive Inhibitors of Caspase-7; P55210; recombinant caspase-7, Ac-DEVD-AFC fluorescence rate; Potency, µM (series often up to 57.5 µM), actives largely listed as inhibitors; 75,000 tested, 0.02% active; active means well fitted inhibition curve with a large enough effect in the main read-out, with a control signal flat, not every such curve was filed as active; inconclusive means small, poorly fitted or top-dose-only effect, or a change in a side signal
Target sequence (P55210 24-198 limits assumed): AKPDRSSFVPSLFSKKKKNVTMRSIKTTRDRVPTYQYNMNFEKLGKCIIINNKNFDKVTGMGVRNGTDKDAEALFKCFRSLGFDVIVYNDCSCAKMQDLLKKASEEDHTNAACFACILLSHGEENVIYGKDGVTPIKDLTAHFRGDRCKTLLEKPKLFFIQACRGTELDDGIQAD
Target sequence (P55210 207-303 limits assumed): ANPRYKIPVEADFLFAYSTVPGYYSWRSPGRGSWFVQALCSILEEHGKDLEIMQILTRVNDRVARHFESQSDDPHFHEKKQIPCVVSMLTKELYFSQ
Casp1 inh: qHTS Assay for Allosteric/Competitive Inhibitors of Caspase-1. 75,000 tested, 0.03% active. Potency, µM (titrated, usually from 57.5 µM), usual class: inhibitors. P29466. Caspase-1 enzyme, Ac-WEHD-AFC fluorogenic rate
Target sequence (P29466 120-297 limits assumed): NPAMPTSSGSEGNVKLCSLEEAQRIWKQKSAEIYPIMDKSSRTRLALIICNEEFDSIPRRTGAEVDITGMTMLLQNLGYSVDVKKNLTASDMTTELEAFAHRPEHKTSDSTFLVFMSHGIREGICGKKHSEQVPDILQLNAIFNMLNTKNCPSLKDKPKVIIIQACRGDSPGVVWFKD
Target sequence (P29466 317-404 limits assumed): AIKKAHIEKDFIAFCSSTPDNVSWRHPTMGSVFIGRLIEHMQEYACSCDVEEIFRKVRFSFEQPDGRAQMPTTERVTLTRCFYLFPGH
ERK AVP inh: qHTS Assay for Inhibitors of the ERK Signaling Pathway using a Homogeneous Screening Assay. HEK293-V1b, vasopressin-stimulated pERK AlphaScreen. Potency, µM (top dose mostly 57.5 µM), hits mostly inhibitors. AID 995, 2007. 72,000 tested, 0.99% active; further: nearly all actives have a fitted effect of over 55% in size
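qHTS, compounds titrated on V1b-expressing HEK293 cells. Preincubation 30 min at 37C, vasopressin 25 nM for 5 min, lysis 10 min, bead incubation 5 hr at room temperature.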
TSHR agonist: qHTS Assay for Agonists of the Thyroid Stimulating Hormone Receptor. Thyrotropin receptor (Homo sapiens), P16473. HEK293-CNG-TSHR cells (CNG channel as cAMP sensor), membrane potential dye, cAMP. Potency, µM (doses to about 57.1 µM), actives largely listed as activators. 73,000 tested, 0.48% active; active means well fitted activation curve with a large enough effect in the main read-out, with a control signal flat, not every such curve was filed as active; inconclusive means small, poorly fitted or top-dose-only effect, or a change in a side signal; inactive means no such curve, though single readings can be large or run the other way; reference of the percent scale not stated here;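 further: the control signal comes from parental cells without the receptor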
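cAMP rise detected as CNG-channel membrane depolarization by fluorescent dye (emission 590 nm), 30 min after compound, following 60 min dye loading containing 100 uM RO 20-1724 at room temperature. Cells: TSHR/CNG HEK 293, with parental CNG HEK 293 as control.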
HEK293 cAMP ctrl: qHTS Assay for Agonists of the Thyroid Stimulating Hormone Receptor: Activators of Intracellular cAMP Concentrations in Parental HEK 293; Potency, µM (titrated, usually from 57.1 µM), hits mostly activators; parental HEK293 CNG cAMP sensor, membrane potential fluorescence; 73,000 tested, 2.5% active; further: nearly all actives have a fitted effect of over 55% in size
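Parental HEK 293 cells stably expressing a modified CNG channel (no TSHR) report cAMP rise as membrane depolarization. Membrane potential dye with 100 uM RO 20-1724 was loaded for 60 min at room temperature, then compound added for 30 min; fluorescence read at 590 nm.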
A number is an active result; [ ] = dose if it differs, or a comment. Only some compounds are listed: those with a hit (about 4.8% of all), similar ones and a draw of the others. Unless noted, the call rests on the fitted dose curve; in most records, active means well fitted curve in the direction sought with a large enough effect; inconclusive means small, poorly fitted or top-dose-only effect, or another doubt; inactive means no such curve, though single readings can be large; an effect the other way counts as inactive or inconclusive.

For Cc1ccc2cc(C#N)c(NCc3ccco3)nc2c1 the results were 15-hLO inh inactive, Casp7 inh inactive, Casp1 inh inconclusive, ERK AVP inh inactive, TSHR agonist inactive and HEK293 cAMP ctrl inactive.
For Cc1ccc(-c2ccc(CCC(=O)O)n2NC(=O)c2cccs2)cc1 the results were 15-hLO inh inactive, Casp7 inh inactive, Casp1 inh inactive, ERK AVP inh inactive, TSHR agonist inactive and HEK293 cAMP ctrl inactive.
`C=CCN(C(=O)Cn1nnc2ccccc21)C(C(=O)NCCOC)c1ccc(OC)cc1OC` (stereo not given) gave 15-hLO inh inactive, Casp7 inh inactive, Casp1 inh inactive, ERK AVP inh inactive, TSHR agonist inactive and HEK293 cAMP ctrl inactive.
Screening Fc1cccc(Cl)c1CSc1nnc(COc2cccc3cccnc23)o1 returned 15-hLO inh inactive, Casp7 inh inactive, Casp1 inh inactive, ERK AVP inh inconclusive, TSHR agonist inconclusive and HEK293 cAMP ctrl 25µM.
Nc1ccc(N2CCCCCC2)cc1 was read as 15-hLO inh 3.2µM, Casp7 inh inactive, Casp1 inh inconclusive, ERK AVP inh inactive, TSHR agonist inactive and HEK293 cAMP ctrl inactive.
For CCCCCN=c1ccn(Cc2ccccc2)c2ccccc12 the results were 15-hLO inh inactive, Casp7 inh inactive, Casp1 inh inactive, ERK AVP inh inconclusive, TSHR agonist inconclusive and HEK293 cAMP ctrl 15.8µM.
Cn1nnnc1SCC(=O)Nc1ccccc1N1CCOCC1 was read as 15-hLO inh inactive, Casp7 inh inactive, Casp1 inh inactive, ERK AVP inh inactive, TSHR agonist inactive and HEK293 cAMP ctrl inactive.
Screening COc1ccc(CCNC(=O)c2ccc3nc(-c4ccco4)c(-c4ccco4)nc3c2)cc1OC returned 15-hLO inh 7.94µM, Casp7 inh inconclusive, ERK AVP inh 20µM, TSHR agonist inactive[11.4 µM] and HEK293 cAMP ctrl inactive.
Screening CCN(CC)CCCN1C(=O)C(O)=C(C(C)=O)C1c1ccc(OC)cc1OC (stereo not given) returned 15-hLO inh inactive, Casp7 inh inactive, Casp1 inh inactive, ERK AVP inh inactive, TSHR agonist inactive and HEK293 cAMP ctrl inactive.
CCNc1ncc2nc(-c3ccc(OC)cc3)c(=O)n(CCOC)c2n1 was read as 15-hLO inh inactive, Casp7 inh inconclusive, ERK AVP inh inactive, TSHR agonist inactive and HEK293 cAMP ctrl inactive.
Screening Cn1c(-c2ccc(F)cc2)cnc1SCC(=O)Nc1ccccc1N1CCOCC1 returned 15-hLO inh inactive, Casp7 inh inactive, Casp1 inh inactive, ERK AVP inh 32µM, TSHR agonist inconclusive and HEK293 cAMP ctrl inconclusive.
For OCl the results were 15-hLO inh inactive, Casp7 inh inactive, Casp1 inh inactive, ERK AVP inh inactive, TSHR agonist inactive and HEK293 cAMP ctrl inactive.
Brc1ccc(OCCOCCN2CCOCC2)cc1 was read as 15-hLO inh inactive, Casp7 inh inactive, Casp1 inh inactive, ERK AVP inh inactive, TSHR agonist 25µM and HEK293 cAMP ctrl inactive.
CN(C)c1ccc(-c2ccc3ncnc(NCc4ccccc4)c3c2)cc1 was read as 15-hLO inh inactive, Casp7 inh inactive, Casp1 inh inconclusive, ERK AVP inh 12.6µM, TSHR agonist inconclusive and HEK293 cAMP ctrl inactive.
CCn1c(SCC(=O)N2CCCC2)nc2c1c(=O)n(C)c(=O)n2C was read as 15-hLO inh inactive, Casp7 inh inactive, Casp1 inh inactive, ERK AVP inh 20µM, TSHR agonist inactive and HEK293 cAMP ctrl inactive.
Screening O=C(c1ccco1)N1c2ccccc2Sc2ccccc21 returned 15-hLO inh inactive, Casp7 inh inactive, Casp1 inh inactive, ERK AVP inh inactive, TSHR agonist inconclusive and HEK293 cAMP ctrl 20µM.
For N=C(N)c1ccc(/C=C\c2ccc(C(=N)N)cc2)cc1 the results were 15-hLO inh inactive[11.4 µM], Casp7 inh inactive[11.5 µM], Casp1 inh inactive[11.5 µM], ERK AVP inh inactive[11.5 µM], TSHR agonist inactive[11.4 µM] and HEK293 cAMP ctrl inactive[11.4 µM].
For CN1CCN(c2ncc3nc(-c4ccccc4)c(=O)n(CCc4ccccc4)c3n2)CC1 the results were 15-hLO inh inconclusive, Casp7 inh inconclusive, ERK AVP inh inactive, TSHR agonist inactive and HEK293 cAMP ctrl inactive.
For O=C(CSc1nncs1)NCc1ccc2c(c1)OCO2 the results were 15-hLO inh inactive, Casp7 inh inactive, Casp1 inh inactive, ERK AVP inh inactive, TSHR agonist inactive and HEK293 cAMP ctrl inactive.
`O=C(CSc1nnc(-c2ccccn2)n1Cc1ccco1)c1ccccc1` gave 15-hLO inh inactive, Casp7 inh inactive, Casp1 inh inactive, ERK AVP inh inactive, TSHR agonist inactive and HEK293 cAMP ctrl inactive.
Cc1cc(NO)nc(-c2ccc(Br)cc2)n1 was read as 15-hLO inh 15.8µM, Casp7 inh inactive, Casp1 inh inactive, ERK AVP inh inactive, TSHR agonist inactive and HEK293 cAMP ctrl inactive.
`CCc1ccc2c(-c3cccc(Cl)c3)nc(=O)n(CC)c2n1` gave 15-hLO inh inactive, Casp7 inh inactive, Casp1 inh inactive, ERK AVP inh inactive, TSHR agonist inconclusive and HEK293 cAMP ctrl inconclusive.
CN1CCc2c(sc3c2c(=O)n(-c2ccccc2)c2nnc(SCc4ccc(Cl)cc4)n32)C1 was read as 15-hLO inh inactive, Casp7 inh inactive, Casp1 inh inactive, ERK AVP inh inactive, TSHR agonist inactive and HEK293 cAMP ctrl inactive.
O=C(CNCCC1=CCCCC1)Nc1ccccc1N1CCCCC1 was read as 15-hLO inh inactive, Casp7 inh inactive, Casp1 inh inactive, ERK AVP inh inactive, TSHR agonist inactive and HEK293 cAMP ctrl inactive.
CC(=O)C1=C(C)OC(N)=C(C#N)C1c1ccco1 (stereo not given) was read as 15-hLO inh inactive, Casp7 inh inactive, Casp1 inh inconclusive, ERK AVP inh inactive, TSHR agonist inactive and HEK293 cAMP ctrl inactive.
Cc1ccc(S(=O)(=O)N2CCN(C(=O)CN3CCOCC3)C2c2ccccc2)cc1 (stereo not given) was read as 15-hLO inh inactive, Casp7 inh inactive, Casp1 inh inactive, ERK AVP inh inactive, TSHR agonist inconclusive and HEK293 cAMP ctrl 20µM.
For COc1ccc(CNC(=O)C(c2ccco2)N(Cc2cccs2)C(=O)Cc2cccs2)cc1 (stereo not given) the results were 15-hLO inh inactive, Casp7 inh inactive, Casp1 inh inactive, ERK AVP inh inactive, TSHR agonist inconclusive and HEK293 cAMP ctrl 20µM.
Screening Cn1cccc1C(=O)N1CCC2(CC1)CN(Cc1cc(C(F)(F)F)cc(C(F)(F)F)c1)C2 returned 15-hLO inh inactive, Casp7 inh inactive, Casp1 inh inactive, ERK AVP inh inactive, TSHR agonist inconclusive and HEK293 cAMP ctrl 15.8µM.
Screening Oc1ccc(N2CCN(C(c3cccnc3)c3nnnn3Cc3ccccc3)CC2)cc1 (stereo not given) returned 15-hLO inh 12.6µM, Casp7 inh inactive, Casp1 inh inactive, ERK AVP inh inactive, TSHR agonist inactive and HEK293 cAMP ctrl inactive.
